# Reference: article PMC4081100, “A DNA-binding-site landscape and regulatory network analysis for NAC transcription factors in Arabidopsis thaliana”
# Legend:
# Assay in all cases: universal protein binding microarray (PBM); transcription factors of Arabidopsis thaliana; high values mean tight binding
# Conditions in all cases: protein: recombinant; tags: GST; chain copies: 2; dsDNA, one strand shown
# [1] = target: T1, GST-ANAC092(1-176) (Arabidopsis thaliana, UniProt Q9FKA0 1-176)
# T1 sequence: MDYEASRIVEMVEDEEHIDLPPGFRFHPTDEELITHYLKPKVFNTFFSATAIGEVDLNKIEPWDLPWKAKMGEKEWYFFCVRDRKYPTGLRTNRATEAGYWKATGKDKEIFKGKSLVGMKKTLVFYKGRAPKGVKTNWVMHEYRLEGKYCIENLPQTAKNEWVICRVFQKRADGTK
# In short: (§1)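 Protein amounts were determined by A280 or anti-GST western blot after glutathione–Sepharose 4B purification of GST-tagged proteins induced in cells, with zinc acetate included for zinc-finger proteins. Duplicate runs at 200 to 500 nM final were done on custom all-10-mer Agilent 4 × 180K arrays made double-stranded by primer extension. The normalised enrichment score (E-score) over gapped and ungapped 8-mers is the measure of binding.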
# [2] = target: GST-NTL6(1-168) (Arabidopsis thaliana, UniProt Q9SCK6 1-168)
# GST-NTL6(1-168), sequence (Q9SCK6 1-168): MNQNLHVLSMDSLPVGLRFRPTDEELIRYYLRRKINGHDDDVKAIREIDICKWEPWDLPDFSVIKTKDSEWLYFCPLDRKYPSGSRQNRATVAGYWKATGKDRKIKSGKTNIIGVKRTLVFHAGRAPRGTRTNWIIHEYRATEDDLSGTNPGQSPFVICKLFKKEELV
# In short: as §1
# [3] = target: T2, GST-ANAC019 NAC domain (Arabidopsis thaliana, UniProt Q9C932 14-162)
# T2 sequence: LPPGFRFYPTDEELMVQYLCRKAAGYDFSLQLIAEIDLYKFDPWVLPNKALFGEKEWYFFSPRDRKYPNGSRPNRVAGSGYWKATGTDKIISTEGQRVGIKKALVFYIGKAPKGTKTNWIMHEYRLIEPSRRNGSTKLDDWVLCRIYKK
# In short: as §1
# [4] = target: T3, GST-ANAC055(1-171) (Arabidopsis thaliana, UniProt Q9LDY8 1-171)
# T3 sequence: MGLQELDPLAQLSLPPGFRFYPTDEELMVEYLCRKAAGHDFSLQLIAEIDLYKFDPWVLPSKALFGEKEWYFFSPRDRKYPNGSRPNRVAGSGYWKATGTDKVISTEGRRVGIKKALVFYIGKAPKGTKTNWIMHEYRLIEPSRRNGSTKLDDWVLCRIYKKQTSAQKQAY
# In short: as §1
# [5] = target: T4, GST-ATAF1 NAC domain (Arabidopsis thaliana, UniProt Q39013 7-158)
# T4 sequence: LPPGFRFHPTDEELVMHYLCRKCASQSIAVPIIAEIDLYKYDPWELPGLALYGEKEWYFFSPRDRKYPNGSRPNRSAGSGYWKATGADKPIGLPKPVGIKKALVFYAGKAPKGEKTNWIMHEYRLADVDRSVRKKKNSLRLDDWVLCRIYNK
# In short: as §1
# [6] = target: T5, GST-ANAC092(1-285) full length (Arabidopsis thaliana, UniProt Q9FKA0 1-285)
# T5 sequence: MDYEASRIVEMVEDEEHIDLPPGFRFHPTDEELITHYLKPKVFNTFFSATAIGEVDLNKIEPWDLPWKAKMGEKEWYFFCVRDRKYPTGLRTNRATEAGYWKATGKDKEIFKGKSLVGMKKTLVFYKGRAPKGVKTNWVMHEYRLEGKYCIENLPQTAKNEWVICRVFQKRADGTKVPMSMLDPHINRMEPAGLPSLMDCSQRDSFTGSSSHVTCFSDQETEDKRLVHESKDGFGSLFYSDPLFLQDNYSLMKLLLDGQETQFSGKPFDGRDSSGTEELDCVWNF
# In short: as §1
# [7] = target: T6, GST-NAP(1-166) (Arabidopsis thaliana, UniProt O49255 1-166)
# T6 sequence: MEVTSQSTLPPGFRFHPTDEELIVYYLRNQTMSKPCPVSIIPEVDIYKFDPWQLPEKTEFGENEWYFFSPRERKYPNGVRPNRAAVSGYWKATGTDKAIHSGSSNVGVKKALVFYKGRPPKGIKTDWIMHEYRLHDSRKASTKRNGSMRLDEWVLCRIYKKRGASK
# In short: as §1
# [8] = target: T7, GST-NST2(1-184) (Arabidopsis thaliana, UniProt Q9M274 1-184)
# T7 sequence: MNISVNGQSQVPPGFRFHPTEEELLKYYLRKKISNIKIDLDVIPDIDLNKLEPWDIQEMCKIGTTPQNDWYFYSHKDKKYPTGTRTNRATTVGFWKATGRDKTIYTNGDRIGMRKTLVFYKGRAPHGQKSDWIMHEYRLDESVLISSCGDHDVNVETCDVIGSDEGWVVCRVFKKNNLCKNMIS
# In short: as §1
# [9] = target: T8, GST-SND1(1-203) (Arabidopsis thaliana, UniProt Q9LPI7 1-203)
# T8 sequence: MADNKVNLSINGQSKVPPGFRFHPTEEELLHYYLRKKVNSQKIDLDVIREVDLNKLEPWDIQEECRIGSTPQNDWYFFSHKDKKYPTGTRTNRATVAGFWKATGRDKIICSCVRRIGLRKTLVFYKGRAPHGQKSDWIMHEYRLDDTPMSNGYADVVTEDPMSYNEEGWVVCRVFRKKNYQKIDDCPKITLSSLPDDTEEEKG
# In short: as §1
# [10] = target: T9, GST-VND3 NAC domain (Arabidopsis thaliana, UniProt Q9FH59 12-162)
# T9 sequence: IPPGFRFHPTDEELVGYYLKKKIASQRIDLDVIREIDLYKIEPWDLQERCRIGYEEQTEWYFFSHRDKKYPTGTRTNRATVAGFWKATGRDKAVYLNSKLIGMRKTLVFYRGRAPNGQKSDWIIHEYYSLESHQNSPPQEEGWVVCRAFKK
# In short: as §1
# [11] = target: T10, GST-VND7 NAC domain (Arabidopsis thaliana, UniProt Q9C8W9 9-158)
# T10 sequence: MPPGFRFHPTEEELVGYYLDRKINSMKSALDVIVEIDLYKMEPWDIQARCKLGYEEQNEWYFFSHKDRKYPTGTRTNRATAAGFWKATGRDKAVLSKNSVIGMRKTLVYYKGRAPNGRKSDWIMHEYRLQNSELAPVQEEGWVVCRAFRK
# In short: as §1
# [12] = target: T11, GST-NTL8 NAC domain (Arabidopsis thaliana, UniProt Q9XIN7 14-156)
# T11 sequence: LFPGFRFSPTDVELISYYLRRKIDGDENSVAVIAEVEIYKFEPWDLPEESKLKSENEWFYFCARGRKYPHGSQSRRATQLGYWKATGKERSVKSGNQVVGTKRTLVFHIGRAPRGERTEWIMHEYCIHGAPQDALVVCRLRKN
# In short: as §1
Sequence,binding signal [1] [E-score],binding signal [2] [E-score],binding signal [3] [E-score],binding signal [4] [E-score],binding signal [5] [E-score],binding signal [6] [E-score],binding signal [7] [E-score],binding signal [8] [E-score],binding signal [9] [E-score],binding signal [10] [E-score],binding signal [11] [E-score],binding signal [12] [E-score]
CACGTTAA,0.429,0.0985,0.125,0.243,0.219,0.442,0.129,0.301,0.377,0.184,0.156,
TAGCGTAA,0.453,0.123,0.0774,0.173,0.281,0.454,0.221,0.412,0.492,0.297,0.347,
GTTGCGTA,0.486,0.184,0.461,0.431,0.415,0.49,0.477,0.465,0.495,0.452,0.466,0.216
ACACGATA,0.38,0.127,0.324,0.261,0.267,0.417,0.183,0.27,0.266,0.273,0.248,
GTGAAGAA,0.238,0.244,0.305,0.215,0.316,0.197,0.164,0.129,0.182,0.304,0.288,0.403
GTACGTTA,0.42,0.0779,0.0888,0.226,0.325,0.426,0.173,0.316,0.415,0.253,0.148,
CACGGAAG,0.372,0.0727,0.471,0.435,0.343,0.403,0.367,0.12,0.164,0.435,0.428,0.129
